The text below walks through data of PubChem BioAssay (Tox21).

Assay [1] can be described thus: Nuclear factor erythroid 2-related factor 2/antioxidant responsive element (Nrf2/ARE) small molecule agonists: qHTS cell viability counter screen in human keratinocytes (AID 1919968; active = well fitted curve in the direction sought with a large enough effect in the repeat runs; an effect the other way counts as inactive or inconclusive; also: nearly all actives have a fitted effect of over 55% in size). The gist of the method:
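After a 5 h attachment period, ARE-reporter keratinocytes were dosed with compounds in DMSO and then cultured 23 h at 37 C. Cell viability came from CellTiter-Fluor signal read after a further 1 h.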
On the technique in general: In qHTS, concentration-response curves come from the screen itself.

Assay [2] is described as follows: Nuclear factor erythroid 2-related factor 2/antioxidant responsive element (Nrf2/ARE) small molecule agonists: luciferase reporter gene qHTS assay in human keratinocytes (AID 1919969). Also: nearly all actives have a fitted effect of over 35% in size. Also: potency is read from the fitted curve at half-maximal effect. For orientation: Reporter assays use an easily measured gene product as a stand-in for the process of interest.
The target in assay [3] is Gonadotropin-releasing hormone receptor (Homo sapiens) (UniProt P30968). The assay can be described thus: Human gonadotropin-releasing hormone receptor (GnRHR) small molecule agonists, calcium flux assay in GnRHR-HEK293 cells (AID 1920063). Also: nearly all actives have a fitted effect of over 35% in size. Put shortly: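 We seeded human GnRHR-expressing HEK293 cells for 18 hours, loaded them with calcium dye for an hour at 37 C, added test compounds, and recorded fluorescence intensity kinetically for three minutes.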
For orientation: A change in cytosolic calcium serves as a functional read-out for many receptors and channels.

The target of assay [4] is KiSS-1 receptor (Homo sapiens) (UniProt Q969F8). As to the kind of experiment: Human kisspeptin (KISS1R) small molecule agonists, calcium flux assay in KISS1R-HEK293 cells (AID 1920064; active = well fitted curve in the direction sought with a large enough effect in the repeat runs; an effect the other way counts as inactive or inconclusive). Put shortly:
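Kinetic calcium assay, 1 s sampling over 3 min at Ex/Em 480/540, in HEK293 cells engineered with human KISS1R; compounds delivered in DMSO after 1 h dye loading.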

Assay [5] in a line: G protein-coupled receptor (GPCR) small molecule agonists, calcium flux assay: HEK293 wild type cell line counter screen (AID 1920065). The gist of the method: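 Calcium-sensitive dye, loaded 1 h at 37 C into cells cultured 18 h, reports compound-evoked calcium release as fluorescence (Ex/Em 480/540), measured over 3 min. Agonist mode; 15-point titrations, triplicate.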
The nature of assay [6]: p53 small molecule agonists, cell-based qHTS assay with human liver microsomes (AID 1963577).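 Also: p53 response element beta-lactamase reporter cells with liver microsomes plus NADPH.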 The gist of the method: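 With metabolic activation: human liver microsomes (0.5 mg/mL final) plus NADPH (0.5 mg/mL final) added alongside compounds to p53RE-bla cells; 16 h 37 C exposure; beta-lactamase read by LiveBLAzer fluorescence.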
A short description of assay [7]: p53 small molecule agonists, cell-based qHTS assay with rat liver microsomes (AID 1963578). Put shortly: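 Metabolic activation by rat liver microsomes and NADPH, each 0.5 mg/mL final, added right after compounds to p53RE-bla reporter cells (4,000/well, plated 5 h earlier). 16 h at 37 C, then LiveBLAzer substrate for 2 h at room temperature in the dark; fluorescence read-out.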

A short description of assay [8]: p53 small molecule agonists, cell-based qHTS assay with human liver microsomes: qHTS cell viability counter screen (AID 1963579). Also: nearly all actives have a fitted effect of over 45% in size. The gist of the method:
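Metabolic activation used human liver microsomes and NADPH, both 0.5 mg/mL final, over 16 hours at 37 C on p53RE-bla cells (4,000/well). Cytotoxicity measured by CellTiter-Glo luminescence, 30 min at room temperature.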

Assay [9] is described as follows: p53 small molecule agonists, cell-based qHTS assay with rat liver microsomes: qHTS cell viability counter screen (AID 1963580). Also: nearly all actives have a fitted effect of over 45% in size. Put shortly: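 In HCT-116 cells carrying a p53 response element-bla reporter, compounds were metabolically activated in situ by rat liver microsomes with NADPH over 16 h. Cell ATP content then served as the cytotoxicity measure.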
Assay [10] can be described thus: p53 small molecule agonists, cell-based qHTS assay: qHTS cell viability counter screen (AID 1963581). Also: nearly all actives have a fitted effect of over 45% in size. Put shortly: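 Following 5 h attachment, HCT-116 p53RE-bla cells took up compound for 16 h at 37 C; the reporter was read with B/G FRET substrate (2 h RT), and viability then via CellTiter-Glo ATP luminescence.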
Assay [11] can be described thus: p53 small molecule agonists, cell-based qHTS assay (AID 1963582; active = well fitted activation curve with a large enough effect in the signal ratio in the repeat runs, not every such curve was filed as active; the % refers to the signal ratio). The gist of the method: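 In this cell-based concentration-response screen, a p53 response element drives beta-lactamase; cells received DMSO-borne compounds after 5 h culture and were incubated a further 16 h before FRET substrate development.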
For assay [12], the target named is 5-hydroxytryptamine receptor 2A (Homo sapiens) (UniProt P28223). The assay can be described thus: 5-hydroxytryptamine receptor 2A (HTR2A) small molecule antagonists, cell-based qHTS assay (AID 1963586). Also: nearly all actives have a fitted effect of over 45% in size. The gist of the method: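 Antagonist-mode intracellular calcium assay: DOI (4 nM) added after 5 min compound pre-incubation at room temperature to dye-loaded HTR2A-CHO cells. Fluorescence followed for 3 min, sampled every second.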

The target is the same in assay [13]. The assay can be described thus: 5-hydroxytryptamine receptor 2A (HTR2A) small molecule agonists, cell-based qHTS assay (AID 1963587). Also: nearly all actives have a fitted effect of over 30% in size. Put shortly: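 HTR2A-CHO cells, plated 18 h at 37 C/5% CO2, dye-loaded 1 h at 37 C; compounds in DMSO added by pin tool (agonist mode). Intracellular calcium flux read as kinetic fluorescence on FDSS over 2 min at 1 s intervals.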

Assay [14] deals with Muscarinic acetylcholine receptor M1 (Homo sapiens) (UniProt P11229). The assay can be described thus: Cholinergic receptor muscarinic 1 (CHRM1) small molecule agonists, cell-based qHTS assay (AID 1963589). Also: nearly all actives have a fitted effect of over 35% in size. Put shortly:
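Measures agonist-induced intracellular calcium rise. Stable human CHRM1 CHO line, 1 h dye load at 37 C, compounds from DMSO, kinetic fluorescence read.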

Assay [15] can be described thus: cAMP Responsive Elements (CRE) small molecule agonists, cell-based qHTS assay (AID 1963590). The gist of the method:
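A CRE-responsive beta-lactamase reporter in HEK 293T cells was used. Treatment ran 3 h at 37 C; detection used LiveBLAzer B/G FRET substrate for 2 h at room temperature.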

Assay [16] in a line: cAMP Responsive Elements (CRE) small molecule antagonists, cell-based qHTS assay (AID 1963591; active = well fitted inhibition curve with a large enough effect in the signal ratio in the repeat runs, not every such curve was filed as active; the % refers to the signal ratio). The gist of the method:
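HEK293T cells carrying a CRE-driven beta-lactamase reporter receive compound and NKH477 (0.25 uM final) for 3 h. Fluorescence from LiveBLAzer B/G FRET substrate is read after 2 h at room temperature.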

Assay [17] concerns the target Beta-2 adrenergic receptor (Homo sapiens) (UniProt P07550). The assay can be described thus: Adrenergic beta2 receptor (ADRB2) small molecule antagonists, cell-based qHTS assay (AID 1963592). Also: series mostly up to about 92 µM; nearly all actives have a fitted effect of over 50% in size. The gist of the method:
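Cells (CHO, stable ADRB2 overexpression) incubated 18-20hr at 37C; compounds added from DMSO; agonist mix (1nM isoproterenol, 100uM IBMX, 25uM Ro-20-1724) added; 0.5hr RT; d2-cAMP and anti-cAMP-cryptate added; 1hr RT; 665/615 nm read.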

In assay [18] the target is D(2) dopamine receptor (Homo sapiens) (UniProt P14416). As to the kind of experiment: Dopamine D2 receptor (DRD2) small molecule agonists, cell-based qHTS assay (AID 1963594). Also: nearly all actives have a fitted effect of over 35% in size. Put shortly:
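HEK293 cells stably expressing DRD2 were cultured 24 h at 37 C, then given Ro20-1724 (0.1 mM final) and compounds for 10 min at room temperature. NKH477 (200nM) was then added for 30 min. cAMP was read by HTRF.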

Assay [19] has the same target. As to the kind of experiment: Dopamine D2 receptor (DRD2) small molecule antagonists, cell-based qHTS assay (AID 1963595; active = well fitted inhibition curve with a large enough effect in the signal ratio in the repeat runs, with a control signal flat; the % refers to the signal ratio). Put shortly: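 HEK293 cells stably expressing DRD2 were preincubated with 0.1 mM Ro20-1724, then with compound for 10 min at room temperature. Cells were stimulated with 200 nM NKH477 plus 12 nM quinpirole for 30 min, and cAMP was read by HTRF.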

Assay [20] concerns the target Muscarinic acetylcholine receptor M1 (Homo sapiens) (UniProt P11229). As to the kind of experiment: Cholinergic receptor muscarinic 1 (CHRM1) small molecule antagonists, cell-based qHTS assay (AID 1963588). Also: nearly all actives have a fitted effect of over 40% in size. Put shortly:
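CHRM1-CHO calcium-flux assay, antagonist mode. Cells were seeded 18 h, dye-loaded 1 h at 37 C and given compound for 5 min at RT, then acetylcholine was added at 50nM. FDSS fluorescence was read 3 min; 15 concentrations, three runs.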

A number with no mark means an inactive call. Inconclusive results are not listed. Activity calls are given as the source filed them. Unless noted, calls follow the shape of the full dose curve.
% is scaled to controls: 0 for no effect and ±100 for the full control effect.

D(2) dopamine receptor (Homo sapiens), sequence (P14416 whole entry, looked up): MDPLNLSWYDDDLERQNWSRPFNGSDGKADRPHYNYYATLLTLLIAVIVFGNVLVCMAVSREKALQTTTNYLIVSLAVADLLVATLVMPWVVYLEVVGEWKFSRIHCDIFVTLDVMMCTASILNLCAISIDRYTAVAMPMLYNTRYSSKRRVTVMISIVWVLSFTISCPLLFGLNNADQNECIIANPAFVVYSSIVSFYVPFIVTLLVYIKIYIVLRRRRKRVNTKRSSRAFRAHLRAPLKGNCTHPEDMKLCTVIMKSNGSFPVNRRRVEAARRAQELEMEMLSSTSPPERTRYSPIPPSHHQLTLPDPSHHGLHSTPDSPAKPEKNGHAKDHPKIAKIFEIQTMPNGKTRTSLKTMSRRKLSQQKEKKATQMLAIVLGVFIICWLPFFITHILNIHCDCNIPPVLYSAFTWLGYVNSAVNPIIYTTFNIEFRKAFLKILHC
Gonadotropin-releasing hormone receptor (Homo sapiens), sequence (P30968 whole entry, looked up): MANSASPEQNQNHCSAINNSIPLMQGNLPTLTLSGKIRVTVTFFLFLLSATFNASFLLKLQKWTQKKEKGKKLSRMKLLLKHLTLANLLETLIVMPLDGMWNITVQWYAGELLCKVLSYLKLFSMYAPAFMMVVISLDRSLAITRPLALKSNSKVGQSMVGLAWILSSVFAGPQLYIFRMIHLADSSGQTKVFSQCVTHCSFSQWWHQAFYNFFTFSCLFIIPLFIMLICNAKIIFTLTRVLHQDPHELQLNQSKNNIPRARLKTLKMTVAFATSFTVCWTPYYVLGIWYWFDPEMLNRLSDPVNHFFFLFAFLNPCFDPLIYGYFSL
KiSS-1 receptor (Homo sapiens), sequence (Q969F8 whole entry, looked up): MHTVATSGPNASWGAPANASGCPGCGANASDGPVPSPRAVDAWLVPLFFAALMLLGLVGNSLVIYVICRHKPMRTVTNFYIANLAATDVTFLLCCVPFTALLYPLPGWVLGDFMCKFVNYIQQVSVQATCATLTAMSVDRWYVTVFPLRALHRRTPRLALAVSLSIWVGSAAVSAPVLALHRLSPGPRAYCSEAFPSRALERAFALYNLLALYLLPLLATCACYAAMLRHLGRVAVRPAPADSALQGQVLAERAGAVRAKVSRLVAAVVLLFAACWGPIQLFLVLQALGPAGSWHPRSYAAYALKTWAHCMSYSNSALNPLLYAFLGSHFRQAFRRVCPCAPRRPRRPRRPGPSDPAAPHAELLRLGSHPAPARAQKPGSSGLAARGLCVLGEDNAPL
Muscarinic acetylcholine receptor M1 (Homo sapiens), sequence (P11229 whole entry, looked up): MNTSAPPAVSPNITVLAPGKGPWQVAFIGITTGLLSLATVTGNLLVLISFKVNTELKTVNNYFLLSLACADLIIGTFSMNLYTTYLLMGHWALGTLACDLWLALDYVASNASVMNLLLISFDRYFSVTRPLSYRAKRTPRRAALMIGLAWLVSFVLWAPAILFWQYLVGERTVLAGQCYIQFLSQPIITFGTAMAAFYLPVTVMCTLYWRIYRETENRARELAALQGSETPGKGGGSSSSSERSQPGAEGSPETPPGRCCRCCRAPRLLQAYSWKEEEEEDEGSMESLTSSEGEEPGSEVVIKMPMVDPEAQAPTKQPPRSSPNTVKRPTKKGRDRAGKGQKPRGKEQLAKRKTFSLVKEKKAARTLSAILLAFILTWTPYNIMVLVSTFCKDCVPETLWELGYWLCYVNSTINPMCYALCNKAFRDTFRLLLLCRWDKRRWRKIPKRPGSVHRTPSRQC
5-hydroxytryptamine receptor 2A (Homo sapiens), sequence (P28223 whole entry, looked up): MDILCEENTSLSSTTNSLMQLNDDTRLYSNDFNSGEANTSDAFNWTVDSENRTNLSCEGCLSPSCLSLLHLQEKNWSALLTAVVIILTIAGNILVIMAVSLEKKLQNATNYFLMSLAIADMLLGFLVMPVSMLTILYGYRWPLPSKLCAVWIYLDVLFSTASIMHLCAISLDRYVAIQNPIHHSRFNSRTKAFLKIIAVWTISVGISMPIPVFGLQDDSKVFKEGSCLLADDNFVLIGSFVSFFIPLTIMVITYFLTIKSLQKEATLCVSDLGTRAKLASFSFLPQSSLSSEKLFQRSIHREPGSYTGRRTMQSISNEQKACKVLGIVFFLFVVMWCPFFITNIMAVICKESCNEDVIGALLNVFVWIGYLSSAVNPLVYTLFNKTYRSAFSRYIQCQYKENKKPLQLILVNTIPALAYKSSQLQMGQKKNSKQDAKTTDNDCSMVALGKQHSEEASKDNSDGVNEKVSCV
Beta-2 adrenergic receptor (Homo sapiens), sequence (P07550 whole entry, looked up): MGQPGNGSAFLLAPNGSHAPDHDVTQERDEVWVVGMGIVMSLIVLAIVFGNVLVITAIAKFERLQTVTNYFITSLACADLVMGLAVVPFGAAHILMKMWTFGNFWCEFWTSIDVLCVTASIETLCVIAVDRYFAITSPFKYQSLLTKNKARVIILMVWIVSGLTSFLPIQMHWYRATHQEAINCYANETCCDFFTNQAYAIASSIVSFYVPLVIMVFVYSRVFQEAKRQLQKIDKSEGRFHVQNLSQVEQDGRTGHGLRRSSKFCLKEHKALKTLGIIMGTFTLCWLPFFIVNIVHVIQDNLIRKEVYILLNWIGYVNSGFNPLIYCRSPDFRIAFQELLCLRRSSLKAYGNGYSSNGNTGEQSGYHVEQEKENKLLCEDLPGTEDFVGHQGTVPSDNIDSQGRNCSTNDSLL

As to `CO/N=C(/C(=O)N[C@@H]1C(=O)N2C(C(=O)O)=C(COC(N)=O)CS[C@H]12)c1ccco1`, the Potency entry in assay [1], in [2], in [3], in assay [4], in assay [5] and in [6] was “inactive” throughout. Further, the Potency entry in assay [7], in [8], in assay [9], in [10], in [11] and in [12] was “inactive” each time. The Potency entry in assay [13], in [14], in assay [15], in [16], in assay [17] and in assay [18] was “inactive” in each case. The Potency entry in [19] was “inactive”.

For `CC/C=C\CCOC(=O)C(C)C`, the Potency entry in [1], in assay [2], in assay [3], in [4], in assay [5] and in [6] was “inactive” in each case. Besides, the Potency entry in [7], in assay [8], in assay [9], in [10], in [11] and in [12] was “inactive” throughout. For the same compound, the Potency entry in [13], in assay [14], in [15], in [16], in assay [17] and in [18] was “inactive” each time. Further, the Potency entry in assay [19] is “inactive”.

For `CC(C)CC(C)(N)C#N` (centres undefined), the Potency entry in [1], in [2], in assay [3], in assay [4], in [5] and in assay [6] was “inactive” in each case. Besides, the Potency entry in assay [7], in [8], in assay [9], in assay [10], in [11] and in assay [12] was “inactive” in each case. The Potency entry in assay [13], in assay [15], in assay [16], in assay [17], in assay [18] and in assay [19] was “inactive” throughout.

In the case of `CCCCC(CC)C(=O)OCCOCCOCCOC(=O)C(CC)CCCC` (centres undefined), the Potency entry in assay [1], in assay [3], in assay [4], in assay [5], in assay [6] and in assay [7] was “inactive” in each case. Also, the Potency result in [8], in assay [9], in [10], in [11], in assay [12] and in assay [13] was “inactive” each time. The Potency result in assay [14], in assay [15], in [16], in assay [17], in assay [18] and in assay [19] was “inactive” each time. Moreover, the Potency in [2] is 68.6 µM (active).

As for `O=Nc1ccc(NO)cc1`, the Potency result in assay [1], in assay [3], in [4], in assay [5], in [6] and in assay [7] was “inactive” each time. The Potency result in assay [8], in assay [9], in assay [10], in assay [11], in [12] and in [13] was “inactive” in each case. In addition, the Potency result in assay [14], in assay [15] and in assay [16] was “inactive” in each case. Further, the Potency in assay [2] was 63.6 µM (active).

On to `Cc1ccccc1OCC(O)CO` (centres undefined), for which the Potency result in assay [1], in [2], in assay [3], in assay [4], in [5] and in assay [6] was “inactive” in each case. In addition, the Potency entry in [7], in assay [8], in [9], in assay [10], in assay [11] and in [12] was “inactive” throughout. Moreover, the Potency entry in assay [13], in [14], in assay [15], in [17], in assay [18] and in assay [19] was “inactive” in each case.

For the compound `CCCCCCCCCCCCCCCCBr`, the activity change, negative = cytotoxicity in [1] is 3.53% [at 19 µM]; in assay [8], 0.899% [at 13.5 µM]; in assay [9] it was 0.7% [at 13.5 µM]; in assay [10], 4.33% [at 13.5 µM]. In assay [2], the activity, positive = activation was -1.44% [at 19 µM]. Further, the activity change in assay [3] is 0.0207% [at 11.8 µM, hits give high values]. Also, the activation in assay [4] was 1.03% [at 15.8 µM]; in [5], -0.623% [at 11.8 µM]; in assay [6], -0.838% [at 13.5 µM]; in assay [7], -1.9% [at 13.6 µM]; in assay [11] it was 4.11% [at 13.5 µM]; in [13] it was -4.48% [at 15.9 µM]. In addition, the values for the activation in assay [14], in assay [15] and in [18] were -0.125% [at 15.8 µM], -0.367% [at 19 µM] and -0.697% [at 19 µM], respectively. The activity, negative = inhibition in [12] is 4.99% [at 12.7 µM]. For the same compound, the activity change, negative = inhibition was -0.441% [at 19 µM] in assay [17] and -0.776% [at 18.9 µM] in assay [19].

Take `CC(C)N=C=NC(C)C`: the Potency entry in [1], in assay [2], in assay [3], in assay [4], in [5] and in assay [6] was “inactive” each time. Besides, the Potency result in assay [7], in assay [8], in assay [9], in assay [10], in assay [11] and in assay [12] was “inactive” throughout. For the same compound, the Potency result in assay [13], in assay [20], in assay [16], in assay [18] and in assay [19] was “inactive” in each case.
